GluA2 TARP mod: modulators of GluA2-stargazin AMPA receptor complexes, primary screen, cell-based, membrane potential dye | Voltage-dependent calcium channel gamma-2 subunit (Mus musculus) + Glutamate receptor 2 … | HEK293 GluA2+stargazin, membrane potential dye (FDSS), glutamate EC50; hits were called plate by plate, in both directions | calls only at 30 µM | 3.5% of 40,000 active;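 active = any of four per-well response measures lying three or more SD from its plate-wide compound average, in either direction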
Target sequence (O88602 whole entry, looked up): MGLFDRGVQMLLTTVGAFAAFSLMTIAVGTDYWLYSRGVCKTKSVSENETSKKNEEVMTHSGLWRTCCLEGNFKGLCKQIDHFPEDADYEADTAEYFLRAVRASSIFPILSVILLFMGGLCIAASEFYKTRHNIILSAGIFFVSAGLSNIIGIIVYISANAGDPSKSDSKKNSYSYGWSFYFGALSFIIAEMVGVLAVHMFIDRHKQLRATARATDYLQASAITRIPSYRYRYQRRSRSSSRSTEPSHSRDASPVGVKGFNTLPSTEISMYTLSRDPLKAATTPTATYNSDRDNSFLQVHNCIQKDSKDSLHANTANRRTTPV
Target sequence (P19491 whole entry, looked up): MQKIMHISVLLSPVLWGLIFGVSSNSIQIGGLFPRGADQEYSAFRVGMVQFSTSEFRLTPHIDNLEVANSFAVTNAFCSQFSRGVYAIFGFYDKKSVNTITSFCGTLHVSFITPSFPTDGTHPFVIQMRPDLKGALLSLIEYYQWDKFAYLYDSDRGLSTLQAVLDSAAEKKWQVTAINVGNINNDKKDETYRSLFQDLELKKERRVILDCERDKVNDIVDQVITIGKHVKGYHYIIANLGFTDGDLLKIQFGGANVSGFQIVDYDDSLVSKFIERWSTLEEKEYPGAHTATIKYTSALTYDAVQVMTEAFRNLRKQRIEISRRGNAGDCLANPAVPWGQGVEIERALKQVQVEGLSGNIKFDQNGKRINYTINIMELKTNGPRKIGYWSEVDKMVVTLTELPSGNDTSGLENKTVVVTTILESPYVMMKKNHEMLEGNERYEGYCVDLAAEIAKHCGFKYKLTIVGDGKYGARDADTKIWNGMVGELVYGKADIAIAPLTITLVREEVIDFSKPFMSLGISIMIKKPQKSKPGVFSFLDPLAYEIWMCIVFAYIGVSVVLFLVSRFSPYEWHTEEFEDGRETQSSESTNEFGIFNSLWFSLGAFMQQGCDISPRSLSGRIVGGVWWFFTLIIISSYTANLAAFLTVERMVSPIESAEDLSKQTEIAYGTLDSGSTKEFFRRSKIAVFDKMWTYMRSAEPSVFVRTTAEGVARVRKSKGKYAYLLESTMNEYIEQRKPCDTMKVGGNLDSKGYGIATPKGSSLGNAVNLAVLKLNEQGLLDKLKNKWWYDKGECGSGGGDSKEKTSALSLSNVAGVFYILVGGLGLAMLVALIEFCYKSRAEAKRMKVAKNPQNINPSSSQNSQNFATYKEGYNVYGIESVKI
GIRK2 act: activators of NPY4-receptor-primed GIRK2 channels, summary, cell-based, HEK293, thallium flux. activation (% efficacy), % for hits at 37.5 µM. 34,000 tested, under 10 active. HEK293 GIRK2/NPY4 cells, thallium flux fluorescence;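 active = primary screen hit, no activity in plain HEK293 cells, and in GIRK2-only cells above 5% efficacy rising with concentration; inactive = the rest, including fluorescent compounds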;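 note: efficacy is normalized control-subtracted fluorescence 15 s after thallium addition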
Calls only; - = inactive; . = no result given; + = active, no number; ! = not confirmed by another sample. This excerpt belongs to a sample that is enriched for hits.

SMILES | GluA2 TARP mod | GIRK2 act
CN1C(=O)CCc2cc(NC(=O)c3ccc4c(c3)OCO4)ccc21 | + | .
O=C(CSc1nc(-c2ccccc2)[nH]c1S(=O)(=O)c1ccccc1)NC1CCCC1 | - | -
CSc1ccccc1NC(=O)c1ccc(=O)n(Cc2cc(C)ccc2C)c1 | + | -
Cc1ccc(-c2ccc(=O)n(CCCNC(=O)c3ccc(C)c(C)c3)n2)cc1 | - | -
CCS(=O)(=O)c1cccc(C(=O)N(CCN2CCOCC2)c2nc3ccccc3s2)c1 | - | -
CN(Cc1nc2ccccc2n1Cc1cccc(Cl)c1)C(=O)c1ccco1 | . | -
CCCCN(C)C(=O)Cn1c(C2CC(=O)N(Cc3ccc(F)cc3)C2)nc2ccccc21 (centres undefined) | + | -
COC(=O)C(C)n1c(C)cn2c3c(=O)n(C)c(=O)n(C)c3nc12 (centres undefined) | + | -
Cc1ccc(S(=O)(=O)c2c(C)nn(C(C)(C)C)c2OC(=O)c2cccc(C)c2)cc1 | - | .
CCSc1nn(CC(=O)Nc2cccc(SC)c2)c(N)c1S(=O)(=O)c1ccc(C)cc1 | - | .
Cc1ccccc1Cn1cc(C(=O)Nc2cccc(Br)c2)ccc1=O | - | .
Cc1ccccc1-c1ccc(N2CCC(C(=O)NC3CCCCCC3)CC2)nn1 | - | -
COc1ccc(NC(=O)c2ccc(S(=O)(=O)N(C)Cc3ccco3)cc2)c2ccccc12 | - | -
COc1ccc(S(=O)(=O)Nc2ccc3c(c2)N(C(=O)C(C)(C)C)CC3)c(C)c1 | - | -
COc1ccc(C)c2sc(N(CCN3CCOCC3)C(=O)c3ccc(Cl)s3)nc12 | + | .
NC(=O)Cn1nnn(-c2ccc(NS(=O)(=O)c3ccc(F)cc3)cc2)c1=O | - | -
CC(C)(C)N1CC(c2nc3ccccc3n2Cc2ccccc2Cl)CC1=O (centres undefined) | + | .
COc1ccc(Nc2cc(C)nc(NCCNC(=O)c3nccc(C)n3)n2)cc1 | . | -
CCCCN1C(=O)CCc2cc(NC(=O)c3ccc4c(c3)OCO4)ccc21 | - | -
COc1cc(-c2noc(C3CCN(S(=O)(=O)c4ccc(C)cc4)CC3)n2)cc(OC)c1OC | - | -
Cc1ccc(S(=O)(=O)NCC(=O)NNC(=O)NC2CCCCC2)cc1 | - | -
COc1ccc2sc(N(CCCN3CCOCC3)C(=O)c3ccno3)nc2c1 | + | -
Cc1ccc(CNC(=O)Cn2cnc(-c3ccc(C)cc3)cc2=O)cc1 | - | -
c1ccc(-c2nnc(-c3ccncc3)o2)cc1 | - | .
COc1ccc(S(=O)(=O)N2CCN(c3ccc(-c4ccco4)nn3)CC2)cc1F | - | -
SMILES | GluA2 TARP mod | GIRK2 act
COc1ccc(Nc2cc(C)nc(-n3cc([N+](=O)[O-])cn3)n2)cc1Cl | + | -
COc1cccc(CCNC(=O)CC2CCCCN2S(=O)(=O)c2ccc(Cl)cc2)c1 (centres undefined) | + | .
Cc1nc(Sc2nc(C)nc3sc4c(c23)CCC4)c2c3c(sc2n1)CCC3 | - | .
O=C(COc1cccc2c1CCN(Cc1ccccc1)C2=O)NC1CCCCC1 | - | .
CCOC(=O)N(C)Cc1nc2ccccc2n1Cc1c(F)cccc1Cl | + | .
COc1ccc(NS(=O)(=O)c2ccc3c(c2)CCCC3)cc1N1CCCCC1=O | - | -
O=C(c1ccccc1Oc1ccccc1)N1CCC(c2cccs2)CC1 | - | -
COc1ccc(-c2nnc(NC(=O)c3cccc(S(=O)(=O)C(C)C)c3)o2)c(OC)c1 | + | -
COC(=O)c1ccc2c(=O)n(Cc3ccc(C(=O)NC4CCCC(C)C4C)cc3)c(=S)[nH]c2c1 (centres undefined) | - | -
COc1ccc(S(=O)(=O)NCCc2csc(-c3ccc(F)cc3)n2)c(OC)c1 | - | .
COC(=O)c1ccc(CN2C(=O)CSC2=O)o1 | - | -
O=S(=O)(c1cccs1)N1CCN(Cc2nnnn2-c2ccc(Cl)cc2)CC1 | - | -
O=S(=O)(CCOc1ccc(F)cc1)Nc1ncccn1 | - | -
O=C(Nc1c2c(nn1-c1ccc(Cl)cc1)CSC2)C(=O)N1CCCC1 | - | -
COc1ccc(OC)c(S(=O)(=O)Nc2ccc3c(c2)N(S(=O)(=O)c2cccs2)CCC3)c1 | + | -
O=C(NCc1cccc2ccccc12)Nc1ccc(Cl)c(N2CCCS2(=O)=O)c1 | + | -
O=C(c1ccc(Br)s1)N(CCN1CCOCC1)c1nc2ccccc2s1 | - | -
CN1C(=O)C(=C2C=C(c3ccccc3)N(Cc3ccco3)C3=C2CCCC3)C(=O)N(C)C1=O | + | .
CN(C1CC1)S(=O)(=O)c1ccc(C(=O)Nc2ccc3c(c2)OCO3)cc1 | + | -
COc1ccc(-c2nnc3ccc(OCCNC(=O)NCc4ccccc4)nn23)cc1 | + | -
COCCNC(=O)CCc1csc(NC(=O)c2ccc[nH]c2=O)n1 | + | -
COc1cc(NS(=O)(=O)c2ccc3c(c2)CCCC3)ccc1N1CCCCC1=O | + | -
CC(C)C(=O)N1CCN(Cc2nc(-c3ccco3)cs2)CC1 | - | .
COc1ccc(OCC(=O)Nc2ccc(N3CCCC3=O)cc2)cc1 | - | -
COc1cn(CC(=O)NC2CCCCC2)c(CSc2ccccc2)cc1=O | + | .
SMILES | GluA2 TARP mod | GIRK2 act
CCS(=O)(=O)N1CCN(c2ccc(Nc3cccc(C)n3)nn2)CC1 | + | -
CCC(=O)c1ccc(OC(=O)COc2cc(C)ccc2C)cc1 | - | .
CCOC(=O)c1c(C)c(C(=O)NCc2ccco2)c(C)n1CC | + | -
O=C(CCCS(=O)(=O)c1ccc(F)cc1)N1CCN(c2nc3c(F)cccc3s2)CC1 | - | .
O=C(NCc1ccccc1)C(=O)NCC1CCN(Cc2ccco2)CC1 | - | -
O=C(Cc1cccc2ccccc12)NCC1CCN(c2ncccn2)CC1 | - | -
COc1ccc2nc(-c3ccc(C)c(NS(=O)(=O)c4ccc(C)s4)c3)cn2n1 | + | -
COc1ccc(S(=O)(=O)N2CCN(Cc3nnnn3-c3ccc(C)cc3)CC2)cc1C | + | -
COc1ccc(/C=C2\Oc3c4c(cc(C)c3C2=O)OCN(C2CC2)C4)cc1OC | - | -
CCNC(=O)C(=O)NCCC1CCCCN1S(=O)(=O)c1cc(C)ccc1C (centres undefined) | - | .
CCOc1ccc(N2C(=O)/C(=C\c3ccc(O)cc3)SC2=S)cc1 | + | .
COc1ccc(CC(=O)Nc2ccc(CC(=O)N3CCCC3)cc2)cc1 | - | -
CC1CC(C)CN(S(=O)(=O)c2ccc(C(=O)Nc3ccc4ncsc4c3)cc2)C1 (centres undefined) | + | -
COc1ccc(S(=O)(=O)NCC(c2ccsc2)N(C)C)cc1Cl (centres undefined) | - | -
COc1ccc(C(=O)Oc2c(S(=O)(=O)c3ccc(C)cc3)c(C)nn2C(C)(C)C)cc1OC | + | .
COc1ccc(N2CCN(c3nc4c(c(=O)[nH]c(=O)n4C)n3CC(=O)c3ccccc3)CC2)cc1 | - | .
COc1ccc(C(=O)Nc2cc(C3CC3)nn2-c2nc(C(C)C)cc(=O)[nH]2)cc1OC | + | -
COc1ccc(S(=O)(=O)NCC(O)(c2ccccc2)C(F)(F)F)cc1Cl (centres undefined) | + | -
Cc1ccc(-n2ccnc2N2CCN(C(=O)c3ccc4ccccc4c3)CC2)cc1 | - | -
COc1cc([N+](=O)[O-])cc2cc(C(=O)NC(C)c3ccccc3)c(=O)oc12 (centres undefined) | - | -
O=C(COc1ccc(F)cc1)NCCS(=O)(=O)N1CCN(Cc2ccccc2)CC1 | - | -
CCOc1ccc2nc(N(CCN3CCOCC3)C(=O)c3ccnn3C)sc2c1 | - | -
